From ChEMBL document CHEMBL1961873, “Compounds: GSK PKIS; Assays: Nanosyn kinase panel” (2012)

molecular target: Glycogen synthase kinase-3 alpha (Homo sapiens) (UniProt P49840); settings: at 0.1 µM
Sequence (P49840 2-483 limits assumed): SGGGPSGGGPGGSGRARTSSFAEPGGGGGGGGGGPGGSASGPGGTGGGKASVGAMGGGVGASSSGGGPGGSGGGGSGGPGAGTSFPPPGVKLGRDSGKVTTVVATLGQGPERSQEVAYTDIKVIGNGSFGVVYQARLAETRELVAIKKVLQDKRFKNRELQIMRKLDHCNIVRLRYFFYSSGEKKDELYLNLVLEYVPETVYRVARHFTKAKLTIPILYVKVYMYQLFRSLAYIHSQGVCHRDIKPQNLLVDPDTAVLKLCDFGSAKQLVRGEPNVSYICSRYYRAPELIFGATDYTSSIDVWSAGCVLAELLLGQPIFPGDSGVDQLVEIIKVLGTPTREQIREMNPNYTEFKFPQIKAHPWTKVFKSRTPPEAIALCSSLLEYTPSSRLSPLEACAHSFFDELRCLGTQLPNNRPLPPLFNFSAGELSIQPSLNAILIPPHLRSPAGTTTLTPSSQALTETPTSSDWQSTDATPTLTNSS

SMILES | inhibition
CC(C)c1ccc(Nc2nccc(-c3cnn4ncccc34)n2)cc1 | 35.6%
NS(=O)(=O)c1ccc(NC=C2C(=O)Nc3ccc4ncsc4c32)cc1 | 40.4%
COC(=O)c1cncc(/C=C/c2c(C)cc(O)cc2C)c1 | 7.07%
Nc1nccc(C#Cc2cncnc2Nc2ccc(OCc3cccc(F)c3)c(Cl)c2)n1 | 4.01%
Oc1cccc(-c2nc(-c3ccccc3)[nH]c2-c2ccncc2)c1 | 5.29%
Cc1ccc2c(-c3ccnc(Nc4ccc5c(c4)OCCO5)n3)c(-c3ccc(C(F)(F)F)cc3)nn2n1 | 5.44%
Nc1nccc(-c2c(-c3ccc(F)cc3)nn3cc(C(F)(F)F)ccc23)n1 | -1.1%
CCOc1nccc2c1nc(-c1nonc1N)n2CC | 3.1%
CCCN1CCCC(c2ccc(Nc3nc(Nc4cc(F)ccc4C(N)=O)c4cc[nH]c4n3)c(OC)c2)C1 (stereo unspecified) | 1.49%
COc1cc(/C=N/Nc2ncnc3c2cnn3C(C)C)ccc1O | 6.47%
Cc1ccc(O)cc1Nc1ccnc2ccc(S(C)(=O)=O)cc12 | 2.64%
COc1cc(Nc2nccc(-c3cnn4ncccc34)n2)cc(OC)c1 | 49.7%
CN(C)C(=O)O[C@H]1CN[C@H](C#Cc2cc3ncnc(Nc4ccc(OCc5cccc(F)c5)c(Cl)c4)c3s2)C1 | 1.64%
c1ccc(Nc2ncc(-c3ccccc3)o2)cc1 | 4.96%
NC(=O)c1cccc(Nc2nccc(Nc3cccc(F)c3)n2)c1 | 3.82%
Cc1cc(-c2ccccn2)cc(C)c1/C=C/c1cncc(-c2nn[nH]n2)c1 | 5.73%
CCn1c(-c2nonc2N)nc2ccc(F)cc21 | 3.78%

SMILES | inhibition
CN(C)c1cc2c(Nc3ccc4c(cnn4Cc4ccccc4)c3)ncnc2cn1 | 1.84%
COC(=O)c1ccc2c(c1)C(=Cc1cc(Br)c(O)c(Br)c1)C(=O)N2 | 9.38%
Cc1ccc(NC(=O)CC2CC2)cc1-c1ccc(C(=O)NCC2CC2)cc1 | 2.32%
CN(C)C(=O)O[C@@H]1CN[C@@H](C#Cc2cc3ncnc(Nc4ccc(OCc5cccc(F)c5)c(Cl)c4)c3s2)C1 | 1.34%
O=C(Nc1ccc(Oc2ccc3[nH]c(NC(=O)c4ccco4)nc3c2)cc1)Nc1cc(C(F)(F)F)ccc1F | -1.87%
c1ccc(Cc2nc3ccc(Nc4ncnc5ccccc45)cc3[nH]2)cc1 | 5.62%
CCS(=O)(=O)c1ccc(OC)c(Nc2nccc(N(C)c3ccc4c(C)n[nH]c4c3)n2)c1 | 2.43%
COc1cccc(-n2ncc3c(N/N=C/c4ccc(C)cc4)ncnc32)c1 | 19.4%
NS(=O)(=O)c1cccc(Nc2cc(-c3ccc(F)cc3)n[nH]2)c1 | 3.57%
COc1cc2ncn(-c3cc(OCc4ccccc4S(C)(=O)=O)c(C#N)s3)c2cc1OC | 4.96%
Cc1ccc(Nc2ccnc(Nc3cccc(C(N)=O)c3)n2)cc1O | 0.67%
NS(=O)(=O)c1ccc(-c2cc3ccncc3cc2OCc2ccccc2)cc1 | 2.45%
COc1cc2ncnc(Nc3ccc(C)c(O)c3)c2cc1OC | 4.81%
NS(=O)(=O)c1ccc(Nc2cc(-c3cccc(O)c3)n[nH]2)cc1 | 2.99%
NS(=O)(=O)c1cccc(-c2cc3ccncc3cc2OCc2ccccc2)c1 | 1.97%
CC(C)c1ccc2c(c1)NC(=O)/C2=N/Nc1ccc(S(N)(=O)=O)cc1 | 4.22%

molecular target: Glycogen synthase kinase-3 alpha (Homo sapiens) (UniProt P49840); settings: at 1 µM

SMILES | inhibition
CC(C)c1ccc(Nc2nccc(-c3cnn4ncccc34)n2)cc1 | 76%
NS(=O)(=O)c1ccc(NC=C2C(=O)Nc3ccc4ncsc4c32)cc1 | 70.9%
COC(=O)c1cncc(/C=C/c2c(C)cc(O)cc2C)c1 | 14.3%
Nc1nccc(C#Cc2cncnc2Nc2ccc(OCc3cccc(F)c3)c(Cl)c2)n1 | 14.3%
Oc1cccc(-c2nc(-c3ccccc3)[nH]c2-c2ccncc2)c1 | 14.8%
Cc1ccc2c(-c3ccnc(Nc4ccc5c(c4)OCCO5)n3)c(-c3ccc(C(F)(F)F)cc3)nn2n1 | 10.5%
Nc1nccc(-c2c(-c3ccc(F)cc3)nn3cc(C(F)(F)F)ccc23)n1 | -0.65%
CCOc1nccc2c1nc(-c1nonc1N)n2CC | 10.2%
CCCN1CCCC(c2ccc(Nc3nc(Nc4cc(F)ccc4C(N)=O)c4cc[nH]c4n3)c(OC)c2)C1 (stereo unspecified) | 2.99%
COc1cc(/C=N/Nc2ncnc3c2cnn3C(C)C)ccc1O | 37.4%
Cc1ccc(O)cc1Nc1ccnc2ccc(S(C)(=O)=O)cc12 | 1.72%
COc1cc(Nc2nccc(-c3cnn4ncccc34)n2)cc(OC)c1 | 86.8%
CN(C)C(=O)O[C@H]1CN[C@H](C#Cc2cc3ncnc(Nc4ccc(OCc5cccc(F)c5)c(Cl)c4)c3s2)C1 | 5.51%
c1ccc(Nc2ncc(-c3ccccc3)o2)cc1 | 15.8%
NC(=O)c1cccc(Nc2nccc(Nc3cccc(F)c3)n2)c1 | 21%
Cc1cc(-c2ccccn2)cc(C)c1/C=C/c1cncc(-c2nn[nH]n2)c1 | 12.5%
CCn1c(-c2nonc2N)nc2ccc(F)cc21 | 4.96%

SMILES | inhibition
CN(C)c1cc2c(Nc3ccc4c(cnn4Cc4ccccc4)c3)ncnc2cn1 | 5.95%
COC(=O)c1ccc2c(c1)C(=Cc1cc(Br)c(O)c(Br)c1)C(=O)N2 | 42.9%
Cc1ccc(NC(=O)CC2CC2)cc1-c1ccc(C(=O)NCC2CC2)cc1 | 2.3%
CN(C)C(=O)O[C@@H]1CN[C@@H](C#Cc2cc3ncnc(Nc4ccc(OCc5cccc(F)c5)c(Cl)c4)c3s2)C1 | 8.31%
O=C(Nc1ccc(Oc2ccc3[nH]c(NC(=O)c4ccco4)nc3c2)cc1)Nc1cc(C(F)(F)F)ccc1F | 2.71%
c1ccc(Cc2nc3ccc(Nc4ncnc5ccccc45)cc3[nH]2)cc1 | 9.56%
CCS(=O)(=O)c1ccc(OC)c(Nc2nccc(N(C)c3ccc4c(C)n[nH]c4c3)n2)c1 | 3.41%
COc1cccc(-n2ncc3c(N/N=C/c4ccc(C)cc4)ncnc32)c1 | 55.6%
NS(=O)(=O)c1cccc(Nc2cc(-c3ccc(F)cc3)n[nH]2)c1 | 7.78%
COc1cc2ncn(-c3cc(OCc4ccccc4S(C)(=O)=O)c(C#N)s3)c2cc1OC | 11.3%
Cc1ccc(Nc2ccnc(Nc3cccc(C(N)=O)c3)n2)cc1O | 14.9%
NS(=O)(=O)c1ccc(-c2cc3ccncc3cc2OCc2ccccc2)cc1 | 4.95%
COc1cc2ncnc(Nc3ccc(C)c(O)c3)c2cc1OC | 8.57%
NS(=O)(=O)c1ccc(Nc2cc(-c3cccc(O)c3)n[nH]2)cc1 | 6.38%
NS(=O)(=O)c1cccc(-c2cc3ccncc3cc2OCc2ccccc2)c1 | 4.81%
CC(C)c1ccc2c(c1)NC(=O)/C2=N/Nc1ccc(S(N)(=O)=O)cc1 | 16.5%
